# Test results as given in the supplement of paper PMC4466140.
# How the values were obtained:
# Experiment in all cases: SPOT peptide array binding signal intensity (averaged, normalized) (arbitrary units (background-subtracted, floor 0; scale differs between SH3 domains)); higher = stronger binding of the SH3 domain to the peptide
# AgAbp1 = target: AgAbp1
# Procedure: (§1)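 GST-tagged SH3 domains from S. cerevisiae (Sc), A. gossypii (Ag), C. albicans (Ca) and S. pombe (Sp) were incubated at 10 ug/ml overnight at 4 C on cellulose SPOT membranes carrying 292 synthetic 15-mer peptides mined from the S. cerevisiae proteome (cysteines replaced by serines). Binding was detected with anti-GST antibody, HRP secondary and chemiluminescence, quantified with Genespotter, and reported as normalized spot intensities averaged over biological replicates.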
# AgBbc1 = target: AgBbc1
# Procedure: as §1
# AgBem1-D1 = target: AgBem1-D1
# Procedure: as §1
# AgBzz1-D1 = target: AgBzz1-D1
# Procedure: as §1
# AgBzz1-D2 = target: AgBzz1-D2
# Procedure: as §1
# AgCyk3 = target: AgCyk3
# Procedure: as §1
# AgFus1 = target: AgFus1
# Procedure: as §1
# AgHof1 = target: AgHof1
# Procedure: as §1
# AgHse1 = target: AgHse1
# Procedure: as §1
# AgLsb1 = target: AgLsb1
# Procedure: as §1
# AgLsb4 = target: AgLsb4
# Procedure: as §1
# AgMyo5 = target: AgMyo5
# Procedure: as §1
# AgNbp2 = target: AgNbp2
# Procedure: as §1
# AgRvs167 = target: AgRvs167
# Procedure: as §1
# AgSho1 = target: AgSho1
# Procedure: as §1
# AgSla1-D1-D2 = target: AgSla1-D1-D2
# Procedure: as §1
# AgSla1-D3 = target: AgSla1-D3
# Procedure: as §1
# CaAbp1-D1 = target: CaAbp1-D1
# Procedure: as §1
# CaAbp1-D2 = target: CaAbp1-D2
# Procedure: as §1
# CaBbc1 = target: CaBbc1
# Procedure: as §1
# CaBem1-D1 = target: CaBem1-D1
# Procedure: as §1
# CaBzz1-D1 = target: CaBzz1-D1
# Procedure: as §1
# CaBzz1-D2 = target: CaBzz1-D2
# Procedure: as §1
# CaCyk3 = target: CaCyk3
# Procedure: as §1
# CaFus1 = target: CaFus1
# Procedure: as §1
# CaHof1 = target: CaHof1
# Procedure: as §1
# CaHse1 = target: CaHse1
# Procedure: as §1
# CaLsb1 = target: CaLsb1
# Procedure: as §1
# CaLsb4 = target: CaLsb4
# Procedure: as §1
# CaMyo5 = target: CaMyo5
# Procedure: as §1
# CaNbp2 = target: CaNbp2
# Procedure: as §1
# CaRvs167 = target: CaRvs167
# Procedure: as §1
# CaRvs167-3 = target: CaRvs167-3
# Procedure: as §1
# CaSho1 = target: CaSho1
# Procedure: as §1
# CaSla1-D1-D2 = target: CaSla1-D1-D2
# Procedure: as §1
# CaSla1-D3 = target: CaSla1-D3
# Procedure: as §1
# ScAbp1 = target: ScAbp1
# Procedure: as §1
# ScBbc1 = target: ScBbc1
# Procedure: as §1
# ScBem1-D1 = target: ScBem1-D1
# Procedure: as §1
# ScBzz1-D1 = target: ScBzz1-D1
# Procedure: as §1
# ScBzz1-D2 = target: ScBzz1-D2
# Procedure: as §1
# ScCyk3 = target: ScCyk3
# Procedure: as §1
# ScFus1 = target: ScFus1
# Procedure: as §1
# ScHof1 = target: ScHof1
# Procedure: as §1
# ScHse1 = target: ScHse1
# Procedure: as §1
# ScLsb1 = target: ScLsb1
# Procedure: as §1
# ScLsb2 = target: ScLsb2
# Procedure: as §1
# ScLsb3 = target: ScLsb3
# Procedure: as §1
# ScLsb4 = target: ScLsb4
# Procedure: as §1
# ScMyo3 = target: ScMyo3
# Procedure: as §1
# ScMyo5 = target: ScMyo5
# Procedure: as §1
# ScNbp2 = target: ScNbp2
# Procedure: as §1
# ScPex13 = target: ScPex13
# Procedure: as §1
# ScRvs167 = target: ScRvs167
# Procedure: as §1
# ScSho1 = target: ScSho1
# Procedure: as §1
# ScSla1-D1-D2 = target: ScSla1-D1-D2
# Procedure: as §1
# ScSla1-D3 = target: ScSla1-D3
# Procedure: as §1
# SpAbp1-D1 = target: SpAbp1-D1
# Procedure: as §1
# SpBbc1 = target: SpBbc1
# Procedure: as §1
# SpBzz1-D1 = target: SpBzz1-D1
# Procedure: as §1
# SpBzz1-D2 = target: SpBzz1-D2
# Procedure: as §1
# SpCyk3 = target: SpCyk3
# Procedure: as §1
# SpHof1 = target: SpHof1
# Procedure: as §1
# SpHof1-2 = target: SpHof1-2
# Procedure: as §1
# SpHof1-3 = target: SpHof1-3
# Procedure: as §1
# SpHse1 = target: SpHse1
# Procedure: as §1
# SpLsb1 = target: SpLsb1
# Procedure: as §1
# SpLsb4 = target: SpLsb4
# Procedure: as §1
# SpMyo1 = target: SpMyo1
# Procedure: as §1
# SpNbp2 = target: SpNbp2
# Procedure: as §1
# SpPex13 = target: SpPex13
# Procedure: as §1
# SpRvs167 = target: SpRvs167
# Procedure: as §1
# SpSla1-D1-D2 = target: SpSla1-D1-D2
# Procedure: as §1
# SpSla1-D3 = target: SpSla1-D3
# Procedure: as §1
binder,measurement,setting,value
RRLRDKYKLPIVDAD,SPOT peptide array binding signal intensity,AgAbp1,38
same,SPOT peptide array binding signal intensity,AgBbc1,20.8
same,SPOT peptide array binding signal intensity,AgBem1-D1,52
same,SPOT peptide array binding signal intensity,AgBzz1-D1,32
same,SPOT peptide array binding signal intensity,AgBzz1-D2,61.5
same,SPOT peptide array binding signal intensity,AgCyk3,1
same,SPOT peptide array binding signal intensity,AgFus1,163
same,SPOT peptide array binding signal intensity,AgHof1,17
same,SPOT peptide array binding signal intensity,AgHse1,748
same,SPOT peptide array binding signal intensity,AgLsb1,6
same,SPOT peptide array binding signal intensity,AgLsb4,18
same,SPOT peptide array binding signal intensity,AgMyo5,0.75
same,SPOT peptide array binding signal intensity,AgNbp2,63
same,SPOT peptide array binding signal intensity,AgRvs167,3.33
same,SPOT peptide array binding signal intensity,AgSho1,83
same,SPOT peptide array binding signal intensity,AgSla1-D1-D2,299
same,SPOT peptide array binding signal intensity,AgSla1-D3,3
same,SPOT peptide array binding signal intensity,CaAbp1-D1,311
same,SPOT peptide array binding signal intensity,CaAbp1-D2,326
same,SPOT peptide array binding signal intensity,CaBbc1,13
same,SPOT peptide array binding signal intensity,CaBem1-D1,5.5
same,SPOT peptide array binding signal intensity,CaBzz1-D1,180
same,SPOT peptide array binding signal intensity,CaBzz1-D2,34.5
same,SPOT peptide array binding signal intensity,CaCyk3,3
same,SPOT peptide array binding signal intensity,CaFus1,318
same,SPOT peptide array binding signal intensity,CaHof1,0.5
same,SPOT peptide array binding signal intensity,CaHse1,12.2
same,SPOT peptide array binding signal intensity,CaLsb1,1
same,SPOT peptide array binding signal intensity,CaLsb4,13
same,SPOT peptide array binding signal intensity,CaMyo5,1.5
same,SPOT peptide array binding signal intensity,CaNbp2,102
same,SPOT peptide array binding signal intensity,CaRvs167,5.5
same,SPOT peptide array binding signal intensity,CaRvs167-3,42.5
same,SPOT peptide array binding signal intensity,CaSho1,241
same,SPOT peptide array binding signal intensity,CaSla1-D1-D2,5
same,SPOT peptide array binding signal intensity,CaSla1-D3,1.75
same,SPOT peptide array binding signal intensity,ScAbp1,14.5
same,SPOT peptide array binding signal intensity,ScBbc1,8.5
same,SPOT peptide array binding signal intensity,ScBem1-D1,26
same,SPOT peptide array binding signal intensity,ScBzz1-D1,18
same,SPOT peptide array binding signal intensity,ScBzz1-D2,23
same,SPOT peptide array binding signal intensity,ScCyk3,22
same,SPOT peptide array binding signal intensity,ScFus1,115
same,SPOT peptide array binding signal intensity,ScHof1,1
same,SPOT peptide array binding signal intensity,ScHse1,1110
same,SPOT peptide array binding signal intensity,ScLsb1,9
same,SPOT peptide array binding signal intensity,ScLsb2,7.5
same,SPOT peptide array binding signal intensity,ScLsb3,90
same,SPOT peptide array binding signal intensity,ScLsb4,8
same,SPOT peptide array binding signal intensity,ScMyo3,2.5
same,SPOT peptide array binding signal intensity,ScMyo5,1.5
same,SPOT peptide array binding signal intensity,ScNbp2,90
same,SPOT peptide array binding signal intensity,ScPex13,0.5
same,SPOT peptide array binding signal intensity,ScRvs167,3.33
same,SPOT peptide array binding signal intensity,ScSho1,411
same,SPOT peptide array binding signal intensity,ScSla1-D1-D2,36.5
same,SPOT peptide array binding signal intensity,ScSla1-D3,13
same,SPOT peptide array binding signal intensity,SpAbp1-D1,88.5
same,SPOT peptide array binding signal intensity,SpBbc1,0.75
same,SPOT peptide array binding signal intensity,SpBzz1-D1,56
same,SPOT peptide array binding signal intensity,SpBzz1-D2,0.5
same,SPOT peptide array binding signal intensity,SpCyk3,2.5
same,SPOT peptide array binding signal intensity,SpHof1,54.5
same,SPOT peptide array binding signal intensity,SpHof1-2,12
same,SPOT peptide array binding signal intensity,SpHof1-3,318
same,SPOT peptide array binding signal intensity,SpHse1,346
same,SPOT peptide array binding signal intensity,SpLsb1,49.2
same,SPOT peptide array binding signal intensity,SpLsb4,44
same,SPOT peptide array binding signal intensity,SpMyo1,1.25
same,SPOT peptide array binding signal intensity,SpNbp2,105
same,SPOT peptide array binding signal intensity,SpPex13,9
same,SPOT peptide array binding signal intensity,SpRvs167,0.833
same,SPOT peptide array binding signal intensity,SpSla1-D1-D2,3
same,SPOT peptide array binding signal intensity,SpSla1-D3,6
